An excerpt weighted towards active compounds, which were near 7.3% of everything screened.
SMN2 splice enh: SMN2 splice variant enhancement; Potency, µM (titrated, usually from 46.1 µM), actives largely listed as activators; 210,000 compounds, 2.8% hits; HEK293 SMN2-luciferase splicing reporter, luminescence, 30-36 h; also: nearly all actives have a fitted effect of over 55% in size
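HEK293 cells carry an SMN2 […]–luciferase reporter in which exon 7 inclusion puts luciferase in frame. Cells were plated 10-12 h before compound addition, then incubated 30-36 h at 37C. ONE-Glo luminescence was read; sodium butyrate at 4.5 mM final served as control.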
Rab9 promoter act: Rab9 promoter activation | 320,000 compounds, 2.8% hits | AID 485297 | Huh7 Rab9 promoter-luciferase reporter, luminescence, 24 h | Potency, µM (top dose mostly 9.22 µM), actives largely listed as activators; also: nearly all actives have a fitted effect of over 60% in size
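Cell-based reporter: Huh7 stable for Rab9 promoter-driven luciferase, plated in reduced-serum medium with 10% FBS at 1500 cells/well, compound-treated 24 h at 37 °C, luminescence read after 10 min reagent.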
Luc counter: counter-screen: inhibitors of Kinase-Glo firefly luciferase | Q27757 | Kinase-Glo luciferase, ATP luminescence, 8 min | Potency, µM (titrated, usually from 38.3 µM), hits mostly inhibitors | 200,000 compounds, 0.28% hits | AID 1379; also: nearly all actives have a fitted effect of over 60% in size
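Substrate mix (final 50 mM imidazole pH 7.2, 50 mM KCl, 7 mM MgCl2, 10 uM ATP, 0.01% Tween 20, 0.05% BSA) plus pin-tool compound, then Kinase-Glo detection mix; 8 min ambient, luminescence read.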
NPC1 prom act: activators of NPC1 promoter | Huh7 NPC1 promoter luciferase reporter, 24 h | Potency, µM (top dose mostly 9.22 µM), usual class: activators | 320,000 compounds, 2.4% hits | AID 485313; also: nearly all actives have a fitted effect of over 60% in size
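Huh7 cells stably carrying NPC1 promoter–luciferase, plated in Opti-MEM with 10% FBS for 2 h, were exposed to compound in DMSO for 24 h at 37 °C; luciferase reagent was added for 10 min and luminescence read.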
FLuc counter: inhibits or activates purified firefly luciferase, miR-21 counter-screen. 360,000 compounds, 6.9% hits. Potency, µM (highest dose often 57.5 µM), hits mostly inhibitors. P08659. purified FLuc, Km substrates, luminescence inhibition; also: nearly all actives have a fitted effect of over 55% in size
Target sequence (P08659 whole entry, looked up): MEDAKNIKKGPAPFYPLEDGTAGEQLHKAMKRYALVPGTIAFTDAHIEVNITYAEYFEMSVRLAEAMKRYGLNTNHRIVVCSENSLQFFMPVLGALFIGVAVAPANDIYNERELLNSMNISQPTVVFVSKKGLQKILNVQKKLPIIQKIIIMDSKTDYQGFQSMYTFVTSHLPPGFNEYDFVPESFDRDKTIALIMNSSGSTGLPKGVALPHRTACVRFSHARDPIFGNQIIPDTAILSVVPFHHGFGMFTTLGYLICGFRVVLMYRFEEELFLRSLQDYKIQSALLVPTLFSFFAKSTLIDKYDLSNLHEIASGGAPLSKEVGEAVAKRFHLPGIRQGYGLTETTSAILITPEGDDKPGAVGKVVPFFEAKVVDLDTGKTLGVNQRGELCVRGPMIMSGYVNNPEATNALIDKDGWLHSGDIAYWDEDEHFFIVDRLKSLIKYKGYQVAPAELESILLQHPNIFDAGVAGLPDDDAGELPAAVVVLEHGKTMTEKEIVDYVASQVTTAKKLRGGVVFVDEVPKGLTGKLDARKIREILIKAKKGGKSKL
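Purified P. pyralis luciferase, 10 nM final, with Km-level 10 uM D-luciferin and 10 uM ATP in 50 mM Tris acetate pH 7.5, 10 mM Mg acetate, 0.01% Tween-20, 0.05% BSA; 6-point qHTS titration about 60 µM downward; luminescence read.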
Hits are given with their value; n = inactive; u = inconclusive; x = not tested or not shown; ! = not active in a repeat; [ ] = dose if it differs, or a comment. Calls follow the shape of the dose curve; as a rule, active = well fitted curve in the direction sought with a large enough effect; inconclusive = small, poorly fitted or top-dose-only effect, or another doubt; inactive = no such curve, though single readings can be large; an effect the other way counts as inactive or inconclusive.

SMILES	SMN2 splice enh	Rab9 promoter act	Luc counter	NPC1 prom act	FLuc counter
CC(C)(C)n1cnc2cc(NCc3ccc(Br)cc3)ccc21	x	2µM	x	3.5µM	6.7µM
Cc1ccsc1C=Nc1ccc(O)cc1	n	n	n	n	u
CCN(c1ccc(OCC(=O)OCC(=O)c2c(N)n(C)c(=O)n(C)c2=O)cc1)S(=O)(=O)c1ccccc1	n	n	n	n	12µM
CCOc1ccc2nc(SCC(=O)Nc3ncccn3)[nH]c2c1	n	n	n	n	u
O=C(c1cccc(-c2nnc(-c3ccccc3)o2)c1)N1CCCCC1	14µM	u	n	u	17µM
COc1cccc(OC)c1C(=O)Nc1sc2c(c1C#N)CCC2	x	n	x	n	n
Cc1csc(NC(=O)c2ccc(COc3ccccc3)o2)n1	x	u	x	1µM	17µM
Cc1nnc2nc(-c3ccccc3)nc(-c3ccccc3)n12	x	n	x	n	n
COc1ccc(/C=C2\C(=O)NC(=S)N2C(=O)c2ccc(F)cc2)cc1	n	n	n	n	12µM
COc1ccc(/C=C/c2nnc(NC(=O)COc3ccc(C)cc3)s2)cc1	5µM	n	n	n	n
O=C1/C(=C\c2ccco2)SC(=S)N1c1ccc(O)cc1	n	n	n	n	u
Cc1ccc(C)c(S(=O)(=O)c2nnn3c2nc(N2CCCC2)c2sccc23)c1	x	x	x	x	n
Cn1c(=O)n(C)c2cc(N3CCOCC3)c(NS(=O)(=O)c3ccc(Br)cc3)cc21	13µM	x	x	x	n
Cc1ccc(OC(C)C(=O)Nc2cc(C)on2)cc1 (stereo unspecified)	x	n	x	n	19µM
O=C(Nc1scc(-c2ccccc2)c1C(=O)O)c1ccccc1Cl	x	n	x	n	u
Cc1c(/C(O)=C2\C(=O)C(=O)N(CCN(C)C)C2c2ccco2)cnn1-c1ccccc1 (stereo unspecified)	n	u	n	u	27µM
COc1ccc(-c2[nH]ncc2C(=O)NCc2ccccc2OC)cc1	n	x	x	x	n
NS(=O)(=O)c1ccc(N=Cc2c(O)c3ccccc3oc2=O)cc1	n	n	n	n	n
Cc1ccc(C(=O)NC(=S)Nc2cc(-c3nc4ccccc4s3)ccc2C)cc1	n	n	n	n	9.5µM
CCN(CC)C(=O)c1cc(-c2ccc(Cl)cc2)on1	10µM	x	x	x	13µM
CCc1ccccc1NC(=O)CSc1nnc(COc2ccccc2Cl)o1	n	x	x	x	16.9µM
O=C(O)COc1ccc(C(=O)Cc2ccc3c(c2)OCCCO3)c(O)c1	n	n	n	n	27µM
COc1ccc(NC(=O)CCn2cnnn2)cc1	x	x	x	x	n
CC(=O)Nc1nc2cc(C(N)=O)ccc2s1	x	n	x	n	n
Cc1c(C)n(CCCN(C)C)c2ncnc(NCc3ccccc3)c12	x	n	x	n	n
SMILES	SMN2 splice enh	Rab9 promoter act	Luc counter	NPC1 prom act	FLuc counter
N/C(=N\OC(=O)c1cccc(Br)c1)c1ccccc1	u	n	n	n	0.849µM
COc1cccc(-c2nnc3sc(-c4ccco4)nn23)c1	n	2.8µM	n	4.5µM	u
Cc1ccccc1NC(=O)COc1ccccc1C	x	n	x	n	u
CNc1oc(/C=C/c2cccc(OC)c2)nc1C#N	x	n	x	n	15µM
CCCSc1nc2c(c(=O)[nH]1)C(c1ccc(F)cc1F)CC(=O)N2 (stereo unspecified)	x	x	x	x	n
CC(C)CC(=O)Nc1cccc(-c2nc3ccccc3o2)c1	x	n	x	n	n
Cc1ccc(Nc2nnc(SCC3CCCCO3)s2)cc1 (stereo unspecified)	u	u	n	n	u
COc1ccc(CCN(C)CCC(=O)Nc2cc(C)ccc2C)cc1OC	n	n	n	n	13µM
COCCn1c(CNC(=O)c2cc([N+](=O)[O-])ccc2Cl)nc2cccnc21	x	x	x	x	n
Fc1cccc(CSc2ccc(-c3ccco3)nn2)c1	u	u	n	u	12µM
N#Cc1ccc(N/N=C/c2ccccc2)c([N+](=O)[O-])c1	n	n	n	n	n
Cc1cnc(C(=O)Nc2nccs2)cn1	n	3.2µM	n	u	u
Cc1ccc(C(=O)O/N=C2\CCCc3ccccc32)cc1	n	n	n	n	0.17µM
Cc1cccc(NC(=O)CSc2nc(=O)n(Cc3ccccn3)c3c2CCC3)c1C	x	x	x	x	n
O=C(O)CCCNc1cc(N2CCC3(CC2)OCCO3)c2noc3c2c1C(=O)c1ccccc1-3	n	2.24µM	n	3.98µM	10.7µM
Cc1cc([N+](=O)[O-])ccc1NC(=O)/C=C/c1cccs1	16µM	u	n	u	u
COc1ccc(NC(=O)CSc2nnc(NC(=O)NC3CCCCC3)s2)cc1OC	x	x	x	x	2.4µM
O=C1NC(=S)N(C(=O)c2ccc(F)cc2)/C1=C/c1ccccc1	n	n	n	n	u
Cn1nnnc1SCc1ccc(C(=O)Nc2ccc(Br)cc2)cc1	n	u	n	u	6µM
Cn1c(O)c(C(C#N)=C2N=c3ccccc3=N2)c2ccccc21	n	n	n	n	9.5µM
COCCNC(=O)c1ccccc1NC(=O)c1cc(OC)cc(OC)c1	n	n	n	n	n
O=C(COc1cccc([N+](=O)[O-])c1)N/N=C/c1ccco1	n	n	n	n	n
O=C(Cn1cc(C(=O)C2CCCCC2)c2ccccc21)Nc1ccccc1Cl	n	x	x	x	n
CCOC(=O)c1sc(=NC(=O)c2ccc(C)cc2)n(C)c1C	22µM	u	n	n	u
C/C(=N\Nc1ccc(Cl)c(C(=O)O)c1)c1ccc(N2CCOCC2)cc1	x	u	x	n	24µM
SMILES	SMN2 splice enh	Rab9 promoter act	Luc counter	NPC1 prom act	FLuc counter
CCOC(=O)c1c(C)[nH]c(CCC(=O)NCCCN2CCN(c3ccccc3F)CC2)c1C	x	x	x	x	n
CCn1c(=O)n(CC)c2cc(N3CCCCC3)c(NC(=O)Nc3cc(C)cc(C)c3)cc21	x	x	x	x	n
Cn1c(SCC(=O)c2ccccc2)nnc1-c1ccncc1	n	n	n	n	n
Cc1c(Cl)cccc1NC(=O)c1ccc2nc(C(C)C)oc2c1	x	x	x	x	n
CCS(=O)(=O)N1N=C(c2cccs2)CC1c1cc2cc(C)ccc2nc1Cl (stereo unspecified)	x	n	x	n	16.9µM
COC(=O)c1cccc(NC(=O)Nc2ccccc2OC)c1	x	u	x	n	12µM
COc1cccc(NS(=O)(=O)c2ccc3c(c2)n(C)c(=O)n3C)c1	n	x	x	x	n
S=C(NCCCN1CCOCC1)N1CCN(c2nc(-c3ccccc3)cs2)CC1	x	n	n	n	n
NC(=O)c1c(NC(=O)c2ccccc2)sc2c1CCN(Cc1ccccc1)C2	x	n	x	n	n

High-throughput results deposited in PubChem by National Center for Advancing Translational Sciences (NCATS).
